# PfGluPho inh: PfG6PD (Plasmodium falciparum) enzyme inhibition. PfGluPho enzyme, NADPH resazurin-diaphorase fluorescence. AID 504690. inhibition, % at 20 µM. 0.78% of 350,000 active;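 active means inhibition reaching at least a set limit at 20 µM in the primary screen, cut at about 59% in these data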;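 further: 0% = DMSO wells with substrate and 100% = DMSO wells lacking glucose-6-phosphate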
# PRMT1 FP inh: blocks human protein arginine methyltransferase 1. Q99873. recombinant PRMT1, activity-based probe fluorescence polarization. inhibition, % at 2.79 µM. 1.3% of 370,000 active. AID 652257;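 active means inhibition above about 21% made by adding two undisclosed values, limit read from the data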
# UHRF1 binding: human UHRF1 methylated DNA binding inhibitors. Q96T88. UHRF1 binding to methylated oligo, TR-FRET. AID 687016. 0.75% of 370,000 active. inhibition, % at 4.4 µM; in the data active means inhibition above about 21%;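 further: UHRF1 SRA domain binding a hemimethylated CpG hairpin DNA probe; 0% = median of test compound wells and 100% = reference inhibitor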
# MBD2 DNA inh: MBD2-methylated oligo binding inhibition | TR-FRET, MBD2 binding to methylated oligonucleotide | 0.31% of 370,000 active | inhibition, % at 4.4 µM; in the data active means inhibition above about 13%
# Target sequence (Q9UBB5 whole entry, looked up): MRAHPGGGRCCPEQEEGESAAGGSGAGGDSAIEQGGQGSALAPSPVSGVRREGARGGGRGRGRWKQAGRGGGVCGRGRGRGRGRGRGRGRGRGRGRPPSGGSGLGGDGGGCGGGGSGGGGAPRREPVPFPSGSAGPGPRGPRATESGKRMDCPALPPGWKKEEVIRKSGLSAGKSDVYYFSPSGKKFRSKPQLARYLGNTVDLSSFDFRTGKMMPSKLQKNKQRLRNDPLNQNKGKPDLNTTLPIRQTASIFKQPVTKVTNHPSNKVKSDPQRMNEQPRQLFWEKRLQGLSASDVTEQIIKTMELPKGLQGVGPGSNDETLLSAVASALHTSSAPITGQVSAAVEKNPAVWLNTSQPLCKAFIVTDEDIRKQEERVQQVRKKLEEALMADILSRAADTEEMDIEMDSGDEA
# M18AAP inhibitor: PfM18AAP enzyme inhibition | recombinant PfM18AAP, H-Glu-NHMec fluorogenic cleavage | inhibition, % at 7.35 µM | 1.2% of 290,000 active | AID 1822;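 active means inhibition above the campaign mean inhibition over all tested compounds plus 3 SD, cut at about 28% in these data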;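 further: 0% = plate median of test compound wells and 100% = 2 mM ZnCl2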
# Starred values were filed as active, the others as inactive; . = not tested or not shown. Rows were chosen to be rich in hits. Some 3.3% of all compounds tested hit in one or more screens of this group.
SMILES,PfGluPho inh,PRMT1 FP inh,UHRF1 binding,MBD2 DNA inh,M18AAP inhibitor
COc1ccc(CN(C)CCCn2cnc3c(SC)ncnc32)cc1OC,-13.1,2.3,28.8*,3.4,.
COc1ccc(NC2CCN(C3CC(=O)N(c4ccc(F)c(Cl)c4)C3=O)CC2)cc1 (stereo not drawn),16.2,2.1,0.8,1.4,-10.6
COc1cc(/C=N/Nc2ccc([N+](=O)[O-])cc2S(=O)(=O)N2CCOCC2)cc(OC)c1OC,0.6,-1.9,0.0,-0.6,-1.9
O=[N+]([O-])c1cccc(NC(=S)N2CCCC2)c1,19.6,1.7,26.5*,7.3,-9.3
CCN1c2ccccc2N(C)C1(C)c1ccccc1 (stereo not drawn),67.5*,.,.,.,-1.9
CSC1=NSC2=NC(=O)/C(=C/c3coc4ccccc4c3=O)C(=N)N12,-6.8,16.6,-7.5,0.7,5.3
C[C@H]1CN([C@@H](C)CO)S(=O)(=O)c2ccc(C#Cc3cccnc3)cc2O[C@@H]1CN(C)C(=O)Nc1ccc2c(c1)OCO2,26.6,-1.4,22.0*,6.5,.
COC(=O)[C@]12C[C@H](CC(=O)NCc3ccc(C)o3)C(=O)N(Cc3ccccc3)C1=C[C@H](C1CCCC1)O[C@@H]2C,.,22.3*,-1.2,-0.5,.
CCOC(=O)c1sc2cc([N+](=O)[O-])cc(SCC(=O)OC)c2c1N,35.4,23.0*,-1.7,-1.1,2.8
CCOC(=O)N1CCC(=NNc2ncc(C(F)(F)F)cc2Cl)CC1,-2.2,-1.8,-0.7,-3.2,11.6
N#Cc1ccc(OCC(=O)NC2=NCCS2)cc1,-1.1,26.8*,1.9,-0.1,4.2
COc1ccc(S(=O)(=O)Oc2ccc(C(=S)N3CCOCC3)cc2OC)cc1,-13.0,8.0,7.5,2.8,1.8
COc1ccc(-n2c(CNC(=O)COc3ccc(Cl)cc3)n[nH]c2=S)cc1,34.7,4.3,-1.1,0.8,25.6
CCNC(=S)N1CCN(Cc2ccccc2)CC1,-11.6,-3.9,-2.1,-4.4,-0.8
CC(NC(=O)C(=S)N1CCN(C)CC1)c1ccccc1 (stereo not drawn),-4.0,2.4,20.8*,3.1,-7.8
COc1ccc(C(=O)OCCN2CCN(C3CN(Cc4cn(Cc5ccccc5Cl)nn4)S(=O)(=O)C3)CC2)cc1OC (stereo not drawn),.,1.0,10.2,7.1,.
Cc1[nH]c2ccccc2c1C(C[N+](=O)[O-])c1cccc(O)c1 (stereo not drawn),0.8,-1.7,-2.7,4.3,3.6
CC1CCCN(C(=O)Nc2ccc([N+](=O)[O-])cc2)C1 (stereo not drawn),.,-0.7,-1.2,-2.5,.
CCCCNC(=O)C[C@@H]1C[C@@]2(C(=O)OCC)CCC=C2N(Cc2ccc3c(c2)OCO3)C1=O,.,-2.1,21.3*,7.1,.
CCOc1ccccc1-c1c2cc(O)c(=O)cc-2oc2cc(O)c(O)cc12,-14.6,.,.,.,29.6*
N#C/C(=N/Nc1ccc(OC(F)(F)F)cc1)C(N)=S,-11.5,-6.2,31.0*,2.8,2.2
Fc1ccc(-c2csc(=S)[nH]2)cc1,52.2,22.4*,0.4,-0.7,21.1
Nc1ccc(N2CCOCC2)c2nonc12,38.6,40.0*,29.6*,18.6*,17.3
Cc1ccc(NC(=O)NCc2ccco2)cc1[N+](=O)[O-],.,-9.7,-3.1,4.9,.
CC(C)C[C@@H](CNCC(=O)[C@H](Cc1c[nH]c2ccccc12)NC(=O)c1[nH]cnc1C(=O)N[C@@H](C)CN)NC(=O)c1nc[nH]c1C(=O)N[C@@H](CC(=O)O)C(=O)O,15.0,0.5,19.8,5.2,.
SMILES,PfGluPho inh,PRMT1 FP inh,UHRF1 binding,MBD2 DNA inh,M18AAP inhibitor
CCOC(=O)CSc1nnc(Cn2nnc3ccccc32)n1-c1ccc(F)cc1,-3.7,2.0,-0.2,-2.7,-0.6
CCN(C1CCCCC1)S(=O)(=O)c1ccc(OC)c(C)c1,-5.7,1.6,23.9*,7.7,-3.3
CC(C)n1nnnc1-c1ccc(Cl)cc1,-10.8,2.7,20.9*,1.8,0.1
COc1ccc(C(C)(O)c2nc(-c3ccc4ccccc4c3)cs2)cc1 (stereo not drawn),.,-3.7,34.5*,-7.1,.
O=C(C(=O)N1CCN(C(=O)c2cccs2)CC1)c1cccc(C(F)(F)F)c1,.,0.2,-0.3,-2.2,.
CC(OC(=O)c1ccccc1C(=O)N(C)c1ccccc1)C(=O)Nc1ccc(C(N)=O)cc1 (stereo not drawn),12.6,-2.1,2.2,3.5,.
CC(C)[C@H]1/C(=C/C2CC2)N2C(=O)C[C@@H](c3ccccc3)N=C2N1Cc1ccc2c(c1)OCO2,.,-0.9,-1.4,-0.7,.
COc1ccc(/C=C/S(=O)(=O)NCc2ccccc2)c(CNC(=O)OC(C)(C)C)c1,.,-1.5,2.1,1.7,.
COc1cc2nc3n(c(=O)c2cc1OC)-c1ncccc1C(=O)NC3Cc1ccccc1 (stereo not drawn),-20.9,-1.6,1.2,-0.6,.

# Screens as filed in PubChem BioAssay.
